Compound activity deposited in PubChem by several laboratories.
Compounds with a hit are over-represented: about 27% of the library has one in this group of screens.
CYP2C19 act: human CYP2C19 activators, primary screen, biochemical, luminescence; 96,000 tested, under 10 active; activation factor at 5 µM; Cytochrome P450 2C19 (Homo sapiens), P33261; recombinant CYP2C19, luciferin-H EGE luminescence; stronger effect = higher value; 0 = fully inhibited enzyme, 1 = untreated enzyme;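 active means activation factor of at least 2 at 5 µM in the primary screen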
Cav32 inh: Cav3.2 calcium influx blockers – cell-based, Fluo-4 calcium fluorescence, FDSS, MLSMR library, primary screen | AID 449739, 2010 | 4% of 100,000 active | B-score at 10 µM | Cav3.2-expressing cells; stronger effect = lower value;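 active means single-dose well whose peak fluorescence ratio is a statistical outlier from its plate by either plate-standardised score or position-corrected B-score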
CYP2C9 inhib: blockers of cytochrome P450 2C9 activity – biochemical, luminescence, ADME assay, primary screen; P11712; inhibition, % at 5 µM; 20% of 96,000 active; CYP2C9 Supersomes, luciferin-H conversion;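 active means blocking of liver enzyme CYP2C9 beyond about 50% at 5 µM, limit read from the data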
CYP2C19 inh: blockers of cytochrome P450 2C19 activity – biochemical, luminescence, ADME assay, primary screen. 21% of 96,000 active. AID 778, 2007. inhibition, % at 5 µM. P33261. CYP2C19 Supersomes, luciferin-H EGE luminescence, 30 min;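 active means CYP2C19 inhibition above a set limit at 5 µM in the primary screen, cut at about 50% in these data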
CYP2C9 act: human CYP2C9 activators, primary screen, biochemical, luminescence; Cytochrome P450 2C9 (Homo sapiens), P11712; recombinant CYP2C9, luciferin-H conversion; stronger effect = higher value; factor 1 = untreated enzyme, 0 = blocked; activation factor at 5 µM; 1.4% of 96,000 active;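 active means activation factor of 2 or more for CYP2C9 at a 5 µM dose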
Of the large screens only hits and unclear results are named; the others gave an inactive call.

CCc1nnc(NC(=O)CSc2nnc(CNc3cccc(C)c3)n2-c2ccccc2)s1	CYP2C9 inhib 77, CYP2C19 inh 51
CC(=O)Nc1nc2ccccc2n1CCOc1ccccc1	none
COc1ccc(C(=O)CSc2nc3ccccc3n2CC(=O)NC(C)(C)C)cc1	CYP2C9 inhib 72
CC(=O)n1nc(-c2ccccc2)nc1NCc1ccc(F)cc1	Cav32 inh -4.65
CCOc1ccc(S(=O)(=O)Nc2ccc(S(=O)(=O)N3CCOCC3)cc2)cc1	CYP2C9 inhib 60
CC(=O)Nc1nc(=S)ss1	none
O=C(OCC(=O)N1CCN(C(=O)c2ccco2)CC1)c1sc2ccccc2c1Cl	none
Cc1cccc(C)c1OCC(O)Cn1nnc2ccccc21 (stereo not drawn)	CYP2C19 inh 59
COc1ccccc1-c1nnc2sc(COc3ccc(Cl)cc3)nn12	Cav32 inh -2.78, CYP2C9 inhib 87.8, CYP2C19 inh 81.0
CCOc1cc(S(=O)(=O)NCc2ccccn2)ccc1Cl	none (no result: CYP2C19 act, CYP2C9 inhib, CYP2C19 inh, CYP2C9 act)
O=C(O)C(Cc1ccccc1)n1cccc1 (stereo not drawn)	none
Cc1ccc(Nc2nc(N)nc(CC#N)n2)cc1	none
N=c1c2c(-c3ccccc3)c(-c3ccccc3)oc2ncn1CCN1CCOCC1	none
CCOC(=O)C1CCCN(S(=O)(=O)c2ccc(F)c(C(=O)Nc3ccc(F)c(F)c3)c2)C1 (stereo not drawn)	CYP2C9 inhib 60, CYP2C19 inh 59
CCCOc1ccc(-c2cnc(N)s2)cc1	none
Cn1cc(C[C@H](NC(=O)OC(C)(C)C)C(=O)N[C@H](CO)Cc2ccccc2)c2ccccc21	none (no result: CYP2C19 act, CYP2C9 inhib, CYP2C19 inh, CYP2C9 act)
COc1ccc(NC(=S)NC(NC(=O)c2cccc3ccccc23)C(Cl)(Cl)Cl)c([N+](=O)[O-])c1 (stereo not drawn)	CYP2C9 inhib 83
Cc1cccc(N2CCN(CC(=O)Nc3ccccc3[N+](=O)[O-])CC2)c1C	CYP2C9 inhib 67
CCOc1cc(C=O)ccc1OCCSc1ccc(C)cc1	CYP2C9 inhib 70, CYP2C19 inh 77
CCC(Sc1n[nH]c(=O)[nH]c1=O)C(=O)OCc1ccccc1 (stereo not drawn)	none
COC(=O)c1cc(C(=O)OC)cc(N2C(=O)CN=C2Nc2nc(C)cc(C)n2)c1	none
CCC(CC)c1nc(NCCC(=O)O)c2ccccc2n1	none
Nc1ccc(-c2n[nH]c(=O)c3ccccc23)cc1N	none
Cc1ccc(OCCn2c(C3CC(=O)N(Cc4ccccc4)C3)nc3ccccc32)cc1 (stereo not drawn)	Cav32 inh -7.32, CYP2C9 inhib 84.0
Cc1cccc(NC(=O)c2ccccc2Br)n1	none
O=C(CSc1nnc([C@@H]2CCCN2)o1)c1ccc(Cl)cc1	CYP2C19 inh 97.7
Cc1cccc(C(=O)NNC(=O)C2CCCO2)c1 (stereo not drawn)	none
COc1ccc2cc(CN(CC3COCCO3)S(=O)(=O)c3ccc(Cl)cc3)c(=O)[nH]c2c1 (stereo not drawn)	CYP2C9 inhib 60
O=C(NC1CC1)c1ccc(CS(=O)(=O)c2c(Cl)cccc2Cl)o1	none
N#CCCn1cnc2c(=S)nc[nH]c21	none
COc1ccccc1CN1CCN(C(=O)c2ccncc2)CC1	CYP2C19 inh 87 (no result: Cav32 inh)
Cc1ccc(OCc2ccc(C(=O)N3CCOCC3)cc2)cc1C	CYP2C19 inh 71
CC(=O)Nc1ccc(-c2csc(NCc3ccco3)n2)cc1	none (no result: CYP2C19 act, CYP2C9 inhib, CYP2C19 inh, CYP2C9 act)
CCCC1(C(=O)O)NC(c2ccc(OC)cc2O)C2C(=O)N(c3ccc(OC)cc3)C(=O)C21 (stereo not drawn)	none
Cc1cc(NC(=O)c2noc3c2CCCC3)n(-c2ccccc2)n1	none
CCOC(=O)C1CCN(C(=O)C2CCCCC2)CC1	none
O=C(Nc1cccnc1)C1CC(c2ccccc2O)=NO1 (stereo not drawn)	CYP2C9 inhib 51, CYP2C19 inh 80
CCOc1ccccc1C1CC(=O)Nc2cc3c(cc21)OCCO3 (stereo not drawn)	CYP2C9 inhib 69, CYP2C19 inh 54
O=C(COc1ccc2ccccc2c1)NCCNC(=O)COc1ccc2ccccc2c1	none
O=C(Nc1nc(=O)n(C(=O)C2CC2)s1)c1ccccc1	CYP2C9 inhib 80
COC(=O)CN(C)C1CC(=O)N(c2ccc(Cl)cc2)C1=O (stereo not drawn)	none
CCCc1cc(=O)n2[nH]c(-c3ccco3)nc2n1	none
CCOC(=O)c1ccc(S(=O)(=O)N2CCN(CC3CC=CCC3)CC2)cc1 (stereo not drawn)	none
Cc1csc(NC(=O)CCSCCc2ccccn2)n1	CYP2C19 inh 61.0
CC(OC(=O)CCc1nc2ccccc2[nH]c1=O)C(=O)c1ccccc1 (stereo not drawn)	CYP2C9 inhib 66.9, CYP2C19 inh 95.8
CCOC(=O)c1[nH]c2ccc(OC)cc2c1NC(=O)c1cccc(OC)c1	CYP2C19 inh 52
Cc1cc2cc(CNC(=O)c3ccc(Br)o3)ccc2[nH]1	Cav32 inh -6 (no result: CYP2C19 act, CYP2C9 inhib, CYP2C19 inh, CYP2C9 act)
O=C(NC1CC1)C1=C[C@@H](c2csc3ccccc23)C[C@@H](OCc2ccc(CO)cc2)O1	none (no result: CYP2C19 act, CYP2C9 inhib, CYP2C19 inh, CYP2C9 act)
CN(C)c1nc(SCCOC(=O)c2ccccc2)nc(N(C)C)n1	CYP2C9 inhib 62, CYP2C19 inh 99
CN1/C(=C\C(=O)COC(=O)Cn2nnc(-c3ccccc3)n2)C(C)(C)c2ccccc21	CYP2C9 inhib 74
CCOC(=O)c1cc(-c2nnc(SCC(=O)Nc3ccc(F)cc3)o2)c(C)nc1C	CYP2C9 inhib 51
Cc1onc(-c2ccccc2Cl)c1C(=O)Nc1cccc(-c2nc3ncccn3c2C)c1	CYP2C9 inhib 52, CYP2C19 inh 55 (no result: Cav32 inh)
CNc1nc(C)c(C#N)c(-c2ccccc2)c1C(C)=O	CYP2C19 inh 55 (no result: Cav32 inh)
NC(=O)c1ccsc1NC(=O)c1ccc(S(=O)(=O)N2CCCCC2)cc1	CYP2C9 inhib 60 (no result: Cav32 inh)
CN(Cc1ccccc1)C(=O)CN(Cc1ccccc1)S(C)(=O)=O	none (no result: CYP2C19 act, CYP2C9 inhib, CYP2C19 inh, CYP2C9 act)
CCC(NS(=O)(=O)c1ccc(C)cc1)C(=O)N1CCC2(O)CCCCC2C1 (stereo not drawn)	none (no result: Cav32 inh)
CC(C)NCCOCCOc1ccccc1F	none (no result: Cav32 inh)
CN(C)c1nc(OCCNC(=O)COc2ccccc2Cl)nc(N(C)C)n1	none (no result: CYP2C19 act, CYP2C9 inhib, CYP2C19 inh, CYP2C9 act)
CN(C)c1nc(SCc2ccccc2)nc(N2CCOCC2)n1	none
Cc1ccc2c(N)c(C(=O)N(c3ccccc3)c3ccccc3)sc2n1	none (no result: CYP2C19 act, CYP2C9 inhib, CYP2C19 inh, CYP2C9 act)
CC(=O)c1ccc(OC(C)C)c(CSc2nc(O)cc(=O)[nH]2)c1	CYP2C9 inhib 59.4 (no result: Cav32 inh)
Cn1c(O)c(C=Nc2ccc(Cc3ccncc3)cc2)c(=O)n(C)c1=O	CYP2C9 inhib 73, CYP2C19 inh 88 (no result: Cav32 inh)
CCOC(=O)Nc1cc(OC)c(OC)cc1Cc1nccc2cc(OC)c(OC)cc12	CYP2C9 inhib 62, CYP2C19 inh 85
CCC(=O)N1CCc2cc(S(=O)(=O)N(CC)c3cccc(C)c3)ccc21	none
